A short description of test [1]: qHTS assay to identify small molecule antagonists of the thyroid receptor (TR) signaling pathway - cell viability counter screen (AID 743064). Also: nearly all actives have a fitted effect of over 50% in size. Also: potency is read from the fitted curve at half-maximal effect. In a few lines:
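Fluorescence from CellTiter-Fluor, added after 23.5 h exposure at 37 °C, reported viability of GH3.TRE-Luc cells co-treated with compound and 1 nM T3. Measured in the same wells as the luciferase TR readout.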

Test [2] in a line: qHTS assay to identify small molecule antagonists of the thyroid receptor (TR) signaling pathway (AID 743065). Also: potency is read from the fitted curve at half-maximal effect; nearly all actives have a fitted effect of over 55% in size. Summed up: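 GH3.TRE-Luc rat pituitary cells carrying two TR response elements driving luciferase were plated for 4 h, given compound plus 1 nM T3 (final), and incubated 23.5 h at 37 C. ONE-Glo luminescence measured reporter inhibition; CellTiter-Fluor fluorescence tracked cytotoxicity.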
A general note: qHTS replaces the single test concentration by a dilution series.

Test [3] deals with Estrogen receptor (Homo sapiens) (UniProt P03372). The experiment in a line: qHTS assay to identify small molecule antagonists of the estrogen receptor alpha (ER-alpha) signaling pathway (AID 743069; active = well fitted curve in the direction sought with a large enough effect in the signal ratio in the repeat runs, not every such curve was filed as active; the % refers to the signal ratio; also: potency is read from the fitted curve at half-maximal effect). Summed up:
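HEK293 cells stably carrying an ER-alpha-UAS-bla beta-lactamase reporter were pre-cultured overnight in 2% charcoal-stripped FBS medium. Test compounds in DMSO were added together with 17beta-estradiol for 18 hr at 37C. Read-out was fluorescence after 2 hr with LiveBLAzer B/G FRET substrate at room temperature.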

The target of a further test is Aromatase (Homo sapiens) (UniProt P11511). The experiment in a line: qHTS assay to identify aromatase inhibitors (AID 743083). Also: nearly all actives have a fitted effect of over 55% in size. Also: potency is read from the fitted curve at half-maximal effect.
The nature of test [4]: qHTS assay to identify aromatase inhibitors - cell viability counter screen (AID 743084).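 Also: cells stimulated with testosterone during compound exposure; nearly all actives have a fitted effect of over 55% in size.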 Also: potency is read from the fitted curve at half-maximal effect.
Test [5] can be described thus: qHTS assay to identify small molecule antagonists of the peroxisome proliferator-activated receptor gamma (PPARg) signaling pathway - cell viability counter screen (AID 743194). Also: nearly all actives have a fitted effect of over 55% in size. Also: potency is read from the fitted curve at half-maximal effect. Summed up: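 PPARg-UAS-bla HEK293H cells were plated, rested 5 h at 37 C, then treated with compounds plus rosiglitazone (50 nM final) for 17 h at 37 C; viability was then read by CellTiter-Glo luminescence after 30 min at room temperature.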

Test [6] can be described thus: qHTS assay to identify small molecule agonists of the peroxisome proliferator-activated receptor delta (PPARd) signaling pathway - cell viability counter screen (AID 743211). In a few lines: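 HEK293H PPARd-bla, 3000 cells/well; 5 h preincubation 37C/5% CO2; cpd in DMSO, 17 h 37C; B/G FRET substrate 2 h RT; CellTiter-Glo 30 min RT, luminescence.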
Test [7] concerns thyroid hormone receptor (rat, GH3 cells). The experiment in a line: qHTS assay to identify small molecule agonists of the thyroid receptor (TR) signaling pathway (AID 743066; calls by dose curve).
A short description of test [8]: qHTS assay to identify small molecule antagonists of the estrogen receptor alpha (ER-alpha) signaling pathway - cell viability counter screen (AID 743074; calls by dose curve; also: nearly all actives have a fitted effect of over 45% in size; also: potency is read from the fitted curve at half-maximal effect).
Test [9] has as its target Estrogen receptor (Homo sapiens) (UniProt P03372). Put plainly: qHTS assay to identify small molecule agonists of the estrogen receptor alpha (ER-alpha) signaling pathway (AID 743075; calls by dose curve).
Test [10] has the same target. Put plainly: qHTS assay to identify small molecule agonists of the estrogen receptor alpha (ER-alpha) signaling pathway using the BG1 cell line (AID 743079). Also: nearly all actives have a fitted effect of over 20% in size.
A short description of test [11]: qHTS assay to identify small molecule antagonists of the estrogen receptor alpha (ER-alpha) signaling pathway using the BG1 cell line (AID 743080; calls by dose curve;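 also: BG1 cells stimulated with 17beta-estradiol alongside compound; nearly all actives have a fitted effect of over 25% in size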; also: potency is read from the fitted curve at half-maximal effect). In a few lines: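 Seeding, 24 h rest, compound transfer from DMSO, 17beta-estradiol addition, 21.5 h incubation, CellTiter-Fluor (30 min, 37 C), then ONE-Glo (30 min, room temperature): this sequence was run on BG1-Luc-4E2 reporter cells.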

Test [12] can be described thus: qHTS assay to identify small molecule antagonists of the estrogen receptor alpha (ER-alpha) signaling pathway using the BG1 cell line - cell viability counter screen (AID 743081).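 Also: compound given together with 17beta-estradiol as the ER stimulus; series mostly up to about 70 µM; nearly all actives have a fitted effect of over 45% in size.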
Test [13] addresses Aryl hydrocarbon receptor (Homo sapiens) (UniProt P35869). The experiment in a line: qHTS assay to identify small molecule that activate the aryl hydrocarbon receptor (AhR) signaling pathway (AID 743085). Also: nearly all actives have a fitted effect of over 15% in size. Also: potency is read from the fitted curve at half-maximal effect.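 As to activation: HG2L7.5c1 human HepG2 liver cells with stably integrated DRE-driven firefly reporter; series mostly up to about 70 µM.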 In a few lines: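 Cell line HG2L7.5c1 (human hepatoma, 20× DRE-luc). Plated, 5 h 37C, compound/DMSO added, 24 h 37C. CellTiter-Fluor 30 min 37C → fluorescence; then ONE-Glo 30 min RT → luminescence.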

The nature of test [14]: qHTS assay to identify small molecule that activate the aryl hydrocarbon receptor (AhR) signaling pathway - cell viability counter screen (AID 743086). Also: nearly all actives have a fitted effect of over 45% in size. Also: potency is read from the fitted curve at half-maximal effect. In a few lines:
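HepG2-AhR-luc (HG2L7.5c1) cells, 4000/well, were preincubated 5 h at 37C, exposed to compound in qHTS format for 24 hr at 37C, then given CellTiter-Fluor for 30 min; viability was read as fluorescence in the reporter wells.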

The target of test [15] is Peroxisome proliferator-activated receptor gamma (Homo sapiens) (UniProt P37231). Put plainly: qHTS assay to identify small molecule agonists of the peroxisome proliferator-activated receptor gamma (PPARg) signaling pathway (AID 743094; active = well fitted activation curve with a large enough effect in the signal ratio in the repeat runs, not every such curve was filed as active; the % refers to the signal ratio). In a few lines:
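Compounds dissolved in DMSO were added to PPARg UAS-bla HEK293H cells for 17 h at 37C, and reporter expression was quantified by fluorescence intensity after 1 h with LiveBLAzer B/G FRET substrate.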

Test [16] can be described thus: qHTS assay for small molecule activators of the heat shock response signaling pathway - cell viability counter screen (AID 743209). Also: nearly all actives have a fitted effect of over 50% in size. Also: potency is read from the fitted curve at half-maximal effect. Summed up:
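Readout: CellTiter-Glo luminescence, 30 min at room temperature. System: HSE-bla HeLa cells, 1500/well, plated overnight. Treatment: compounds in DMSO, 5 h at 37 C.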

A short description of test [17]: qHTS assay for small molecule activators of the heat shock response signaling pathway (AID 743210; active = well fitted activation curve with a large enough effect in the signal ratio in the repeat runs, with a control signal flat, not every such curve was filed as active; the % refers to the signal ratio; also: series mostly up to about 63 µM). Summed up:
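HSE-bla HeLa cells (beta-lactamase reporter under heat shock response elements) were exposed to compounds for 5 h at 37 C, then loaded with LiveBLAzer B/G FRET substrate for 2.5 h at room temperature before fluorescence reading.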

Test [18] addresses Peroxisome proliferator-activated receptor gamma (Homo sapiens) (UniProt P37231). The experiment in a line: qHTS assay to identify small molecule antagonists of the peroxisome proliferator-activated receptor gamma (PPARg) signaling pathway (AID 743191; calls by dose curve; also: series mostly up to about 63 µM; nearly all actives have a fitted effect of over 30% in size). In a few lines: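 GeneBLAzer PPARg UAS-bla HEK293H cells carrying a UAS-driven beta-lactamase reporter were plated at 3000 cells/well, preincubated 5 h at 37C, then given compound for 17 h at 37C; LiveBLAzer B/G FRET substrate was read after 1 h at room temperature.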

Values joined by “and” are separate entries in the source; they are usually repeats but may differ in a detail not shown here. Identical values can stand only once. Records with an inconclusive call do not appear. Active and inactive are the calls of the source. Unless noted, calls follow the shape of the dose curve; as a rule, active = well fitted curve in the direction sought with a large enough effect in the repeat runs; inconclusive = weak or mixed curves; inactive = no such curve, though single readings can be large; an effect the other way counts as inactive or inconclusive.

Aromatase (Homo sapiens), sequence (P11511 whole entry, looked up): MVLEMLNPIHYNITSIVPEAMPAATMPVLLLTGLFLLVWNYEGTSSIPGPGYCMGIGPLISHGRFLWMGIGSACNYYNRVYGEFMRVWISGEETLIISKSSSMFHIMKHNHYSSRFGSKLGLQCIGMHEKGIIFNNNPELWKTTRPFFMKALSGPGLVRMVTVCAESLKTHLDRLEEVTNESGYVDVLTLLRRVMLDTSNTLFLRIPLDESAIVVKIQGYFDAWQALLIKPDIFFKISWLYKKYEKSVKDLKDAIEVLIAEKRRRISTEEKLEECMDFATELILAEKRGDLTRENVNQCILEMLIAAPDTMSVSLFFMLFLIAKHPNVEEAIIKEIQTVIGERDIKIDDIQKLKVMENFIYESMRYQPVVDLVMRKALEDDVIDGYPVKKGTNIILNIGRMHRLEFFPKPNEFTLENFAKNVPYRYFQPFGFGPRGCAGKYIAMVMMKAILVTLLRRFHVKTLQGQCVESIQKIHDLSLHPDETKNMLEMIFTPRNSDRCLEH
Peroxisome proliferator-activated receptor gamma (Homo sapiens), sequence (P37231 whole entry, looked up): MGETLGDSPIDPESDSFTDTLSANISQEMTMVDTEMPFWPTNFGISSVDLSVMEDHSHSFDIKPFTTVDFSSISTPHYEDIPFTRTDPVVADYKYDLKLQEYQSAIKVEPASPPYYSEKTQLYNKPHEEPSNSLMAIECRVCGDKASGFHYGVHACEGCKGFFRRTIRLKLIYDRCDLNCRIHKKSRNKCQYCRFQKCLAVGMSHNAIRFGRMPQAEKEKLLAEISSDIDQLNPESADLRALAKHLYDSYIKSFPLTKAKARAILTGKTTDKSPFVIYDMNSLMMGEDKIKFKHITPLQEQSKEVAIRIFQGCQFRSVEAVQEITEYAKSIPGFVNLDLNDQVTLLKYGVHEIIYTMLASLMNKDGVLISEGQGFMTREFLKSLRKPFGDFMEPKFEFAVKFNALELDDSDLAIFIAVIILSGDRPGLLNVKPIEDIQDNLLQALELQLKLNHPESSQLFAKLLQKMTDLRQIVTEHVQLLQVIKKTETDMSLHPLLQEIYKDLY
Aryl hydrocarbon receptor (Homo sapiens), sequence (P35869 whole entry, looked up): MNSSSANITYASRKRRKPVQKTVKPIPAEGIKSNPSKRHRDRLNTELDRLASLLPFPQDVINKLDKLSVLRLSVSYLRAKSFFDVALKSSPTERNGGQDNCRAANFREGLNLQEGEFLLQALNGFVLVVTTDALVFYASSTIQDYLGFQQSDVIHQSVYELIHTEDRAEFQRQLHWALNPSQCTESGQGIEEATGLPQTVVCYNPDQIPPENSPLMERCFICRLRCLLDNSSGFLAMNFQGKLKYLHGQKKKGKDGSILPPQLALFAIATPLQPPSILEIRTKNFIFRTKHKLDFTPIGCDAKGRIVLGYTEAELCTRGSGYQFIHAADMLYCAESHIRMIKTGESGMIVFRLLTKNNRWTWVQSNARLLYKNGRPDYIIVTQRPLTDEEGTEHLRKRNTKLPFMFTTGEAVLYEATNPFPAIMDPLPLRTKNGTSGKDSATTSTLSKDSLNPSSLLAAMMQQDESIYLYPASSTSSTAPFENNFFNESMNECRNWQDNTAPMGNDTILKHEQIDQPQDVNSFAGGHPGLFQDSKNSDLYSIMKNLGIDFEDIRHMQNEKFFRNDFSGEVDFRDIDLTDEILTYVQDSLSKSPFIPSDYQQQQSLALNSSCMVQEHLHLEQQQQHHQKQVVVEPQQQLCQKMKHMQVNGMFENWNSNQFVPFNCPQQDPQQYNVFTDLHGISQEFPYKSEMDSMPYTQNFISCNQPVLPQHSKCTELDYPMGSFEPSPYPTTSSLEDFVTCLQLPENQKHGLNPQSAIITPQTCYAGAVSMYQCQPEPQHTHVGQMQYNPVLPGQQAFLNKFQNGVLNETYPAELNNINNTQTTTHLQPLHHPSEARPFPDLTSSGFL
Estrogen receptor (Homo sapiens), sequence (P03372 whole entry, looked up): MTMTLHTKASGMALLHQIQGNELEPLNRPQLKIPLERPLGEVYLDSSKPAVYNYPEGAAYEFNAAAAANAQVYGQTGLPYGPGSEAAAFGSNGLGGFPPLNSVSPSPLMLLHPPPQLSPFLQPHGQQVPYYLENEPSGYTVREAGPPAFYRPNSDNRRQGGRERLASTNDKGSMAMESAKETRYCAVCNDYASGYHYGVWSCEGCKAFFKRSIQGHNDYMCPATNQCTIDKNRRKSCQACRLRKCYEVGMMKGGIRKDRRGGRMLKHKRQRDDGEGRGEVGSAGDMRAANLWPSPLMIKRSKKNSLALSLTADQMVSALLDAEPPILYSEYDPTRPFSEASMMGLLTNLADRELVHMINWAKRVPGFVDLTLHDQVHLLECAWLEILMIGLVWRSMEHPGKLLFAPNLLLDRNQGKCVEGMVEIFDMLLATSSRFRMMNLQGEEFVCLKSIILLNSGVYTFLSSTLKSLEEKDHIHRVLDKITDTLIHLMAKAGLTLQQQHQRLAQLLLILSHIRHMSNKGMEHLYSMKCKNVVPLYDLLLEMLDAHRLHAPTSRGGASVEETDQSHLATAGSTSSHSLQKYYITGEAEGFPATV

For `CCCCCCCCOC(=O)c1cc(O)c(O)c(O)c1`, the Potency in test [1] was 2.17 µM (active); in test [2] it was 1.93 µM (active); in [3], 61.6 µM [cytotoxic] (active); with Aromatase (Homo sapiens), 34.4 µM (active); in test [4], 54.5 µM (active); in test [5] it was 34.7 µM (active). The Potency in test [6] was 43.6 µM (active).
In the case of `CCN(CC)CCn1c(=O)c(Cc2ccc(OC)cc2)nc2ccccc21`, in [1], the Potency is 26.6 µM (active). Also, the Potency result in test [7], in [3], in test [8], in [9], in test [10] and in test [11] was “inactive” throughout. In addition, the Potency entry (in test [12]; with Aromatase (Homo sapiens); in test [4]; in test [13]; in test [14]; in test [15]) was “inactive” each time.
As for `CN[C@H]1CC[C@@H](c2ccc(Cl)c(Cl)c2)c2ccc(S(N)(=O)=O)cc21`, the Potency is 8.63 µM (active) in [1]; 4.33 µM (active) in [2]; 68.6 µM (active) in [11]; 48.6 µM (active) with Aromatase (Homo sapiens); 61.1 µM (active) in [14]; 49 µM (active) in test [5]. Moreover, the Potency in [6] was 6.92 µM (active). In addition, the Potency result in test [9], in test [12], in test [13] and in test [16] was “inactive” each time. Also, in test [17], the compound was called inactive.
`O=[N+]([O-])c1ccc(O)c2ncccc12`: the Potency in [1] was 5.31 µM (active); in test [2], 4.73 µM (active); in the test with Aromatase (Homo sapiens), 7.5 µM (active); in test [4] it was 10.6 µM (active); in test [13] it was 3.35 µM (active). For the same compound, the Potency entry in test [14], in test [18], in [5] and in test [16] was “inactive” in each case.
Take `CNCCC=C1c2ccccc2CCc2ccccc21`: the figures for the Potency in test [1] and in test [2] were 11.9 µM (active) and 10.6 µM (active), respectively. Also, the Potency entry in test [9], in test [10], in [11], in test [12], in test [4] and in [13] was “inactive” each time.
In the case of `CCCCCCCC[N+](C)(C)CCCCCCCC`, the Potency in [1] is 21.1 µM (active); in test [2], 11.9 µM (active) and 13.3 µM (active); in [11], 29.8 µM (active); with Aromatase (Homo sapiens), 29.8 µM (active) and 26.6 µM (active). Besides, the Potency result in [9], in [12], in test [13], in test [14] and in test [15] was “inactive” throughout.
Regarding `CC(C)COC(=O)OCN1C(=O)CN(CCN2CC(=O)N(COC(=O)OCC(C)C)C(=O)C2)CC1=O`, the Potency entry in test [1], in test [7], in test [3], in [8], in [9] and in [10] was “inactive” each time. The Potency entry (in test [11]; in test [12]; with Aromatase (Homo sapiens); in test [4]; in test [13]; in test [14]) was “inactive” in each case. For the same compound, the Potency result in test [15] is “inactive”.
For `Cc1cc(F)ccc1-c1cc(N2CC[C@@H](O)[C@H]2CO)ncc1N(C)C(=O)C(C)(C)c1cc(C(F)(F)F)cc(C(F)(F)F)c1`, the Potency in test [1] was 10.7 µM (active); in test [2], 9.54 µM (active); in [8], 43 µM (active); with Aromatase (Homo sapiens), 24 µM (active); in test [4] it was 42.6 µM (active); in [14], 38 µM (active). The Potency was 43 µM (active) in [5], 19.2 µM (active) in test [16] and 13.6 µM (active) in test [6]. The Potency entry in test [13] was “inactive”.
